FLuc counter: counter-screen for miR-21 project: firefly luciferase inhibitors or activators; Potency, µM (titrated, usually from 57.5 µM), actives largely listed as inhibitors; P08659; actives 6.9% (n = 360,000); purified FLuc, Km substrates, luminescence inhibition; note: nearly all actives have a fitted effect of over 55% in size
Target sequence (P08659 whole entry, looked up): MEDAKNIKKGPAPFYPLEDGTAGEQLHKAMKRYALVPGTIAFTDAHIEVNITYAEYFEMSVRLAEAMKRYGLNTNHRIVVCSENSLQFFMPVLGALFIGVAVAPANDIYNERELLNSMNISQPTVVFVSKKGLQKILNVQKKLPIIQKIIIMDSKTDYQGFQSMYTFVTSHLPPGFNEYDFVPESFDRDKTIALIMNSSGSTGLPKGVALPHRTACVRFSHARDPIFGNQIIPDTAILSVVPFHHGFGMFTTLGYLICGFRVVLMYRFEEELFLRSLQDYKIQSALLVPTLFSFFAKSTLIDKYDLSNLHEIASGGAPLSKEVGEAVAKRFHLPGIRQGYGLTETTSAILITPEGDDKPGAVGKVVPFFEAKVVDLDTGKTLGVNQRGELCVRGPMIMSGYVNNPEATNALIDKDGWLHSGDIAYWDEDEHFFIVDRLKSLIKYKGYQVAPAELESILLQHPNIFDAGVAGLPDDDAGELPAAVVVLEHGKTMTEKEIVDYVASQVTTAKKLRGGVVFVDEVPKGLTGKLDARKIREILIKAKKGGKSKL
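Purified P. pyralis luciferase, 10 nM final, with Km-level 10 uM D-luciferin and 10 uM ATP in 50 mM Tris acetate pH 7.5, 10 mM Mg acetate, 0.01% Tween-20, 0.05% BSA; 6-point qHTS titration about 60 µM downward; luminescence read.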
Rab9 promoter act: activates the Rab9 promoter; Huh7 Rab9 promoter-luciferase reporter, luminescence, 24 h; Potency, µM (highest dose often 9.22 µM), most hits filed as activators; actives 2.8% (n = 320,000); note: nearly all actives have a fitted effect of over 60% in size
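Luminescence from Amplite-detected luciferase (10 minutes, ambient) reports Rab9 promoter activation. Before that, stable Rab9-luciferase Huh7 cells (1500/well, reduced-serum OP-MEM I plus 10% FBS) were exposed to compound for 24 hours at 37C.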
NPC1 promoter act: activates the NPC1 promoter. Huh7 NPC1 promoter luciferase reporter, 24 h. Potency, µM (series often up to 9.22 µM), most hits filed as activators. actives 2.4% (n = 320,000); note: nearly all actives have a fitted effect of over 60% in size
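NPC1 promoter–luciferase Huh7 cells; 24 h compound; luminescence.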
SMN2 splice up: increases expression of the SMN2 splice variant; HEK293 SMN2-luciferase splicing reporter, luminescence, 30-36 h; Potency, µM (highest dose often 46.1 µM), usual class: activators; actives 2.8% (n = 210,000); AID 1458; note: nearly all actives have a fitted effect of over 55% in size
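qHTS luciferase splicing reporter: luminescence rises when SMN2 exon 7 is included in transfected HEK293 cells. Compound exposure lasted 30-36 h at 37C, with 4.5 mM final sodium butyrate as control, followed by a ONE-Glo read.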
ELG1 repair inh: inhibitors of ELG1-dependent DNA repair in HEK293T cells; HEK293T ELG1-luciferase reporter, luminescence, 16 h; DNA damage induced by 5-fluorouridine; actives 2.3% (n = 330,000); Potency, µM (series often up to 46.1 µM), most hits filed as inhibitors; AID 504467; note: nearly all actives have a fitted effect of over 55% in size
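Step one: seed 2,000 cells per well. Step two: pin-transfer compound or DMSO alongside 5-fluorouridine. Step three: incubate 16 hr, 37 °C, 5% CO2. Step four: add ONE-Glo, wait 30 min, read luminescence.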
ELG1 genotoxic: inducers of genotoxicity in HEK293T ELG1-luciferase cells. actives 1.3% (n = 330,000). AID 504466. HEK293T ELG1-luciferase reporter, luminescence, 16 h. Potency, µM (doses to about 46 µM), hits mostly activators; note: nearly all actives have a fitted effect of over 60% in size
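Genotoxicity was scored as increased ELG1-luciferase reporter signal, measured by ONE-Glo luminescence (30 min, room temperature). Compound or vehicle exposure of the HEK293T reporter cells lasted 16 hr at 37°C.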
Numbers stand for hits; i = inactive; ? = inconclusive; nt = no result shown; [ ] = another dose, or the depositor's remark. Shown are actives, neighbours in structure and some others; about 9.4% of the full set was active somewhere. Calls come from the whole dose curve; as a rule, active = well fitted curve in the direction sought with a large enough effect; inconclusive = small, poorly fitted or top-dose-only effect, or another doubt; inactive = no such curve, though single readings can be large; an effect the other way counts as inactive or inconclusive.

SMILES | FLuc counter | Rab9 promoter act | NPC1 promoter act | SMN2 splice up | ELG1 repair inh | ELG1 genotoxic
Cc1ccc(C)c(OCCn2nnc3ccccc32)c1 | ? | i | i | nt | ? | i
CC(=O)Nc1ccc(Nc2nnc(-c3ccc(C)c(S(=O)(=O)NCCO)c3)c3ccccc23)cc1 | ? | i | i | nt | i | i
CCOC(=O)C1CCN(c2ncnc3c2oc2ccccc23)CC1 | i | i | i | i | ? | i
CCOC(=O)Cc1csc(NC(=O)c2cccc(N3C(=O)CCC3=O)c2)n1 | i | i | i | nt | i | i
COc1ccc(C2OC(=O)CC2C(=O)NCc2ccc(F)cc2)cc1OC (stereo not drawn) | i | i | i | i | i | i
CCOC(=O)c1ccc(NC(=O)c2nn(CC)cc2Br)cc1 | 10.7µM | ? | ? | ? | ? | ?
COc1ccc(C(=O)OCCc2ccc(O)cc2)cc1 | 6.7µM | ? | ? | ? | ? | 13µM
Cc1cc(Br)ccc1NC(=O)C1(S(=O)(=O)c2ccc(Cl)cc2)CC1 | i | nt | nt | i | nt | nt
Cc1ccccc1NC1=C/C(=N\S(=O)(=O)c2ccc(C(=O)O)cc2)c2ccccc2C1=O | ? | i | i | nt | 12µM | i
CCOc1ccccc1NC(=O)CN(C)S(=O)(=O)c1ccc2nc(C)sc2c1 | i | nt | nt | i | nt | nt
Cc1ccc(-c2cc(C(=O)NCCCn3ccnc3)c3cc(Br)ccc3n2)o1 | 15µM | i | i | i | i | i
Cc1cc(C)cc(OCC(=O)NCC2(N(C)C)CCCCC2)c1 | i | nt | nt | nt | nt | nt
COc1ccc(OCc2csc(N)n2)cc1 | ? | 2.8µM | ? | 13µM | ? | ?
COc1ccc2cc3cc(C(=O)N4CCN(C5CCCCC5)CC4)oc3nc2c1 | i | i | i | nt | i | i
Cc1ccc2nc(NC(=O)COC(=O)c3ccc(Br)o3)sc2c1 | 26.9µM | ? | ? | i | ? | i
COc1ccc(C2=NN(C(=O)c3ccco3)C(c3ccco3)C2)cc1OC (stereo not drawn) | 15.1µM | i | i | nt | i | i
O=C(/C=C/c1ccccc1O)c1ccco1 | 17µM | i | i | nt | i | ?
O=C(NCCc1cccs1)c1ccc(Cl)c(Cl)c1 | 11µM | 2.2µM | 3.2µM | nt | ? | ?
O=C(CSc1nnc(COc2ccccc2Cl)o1)Nc1ccccc1 | ? | i | i | nt | i | i
Cc1ccc(NC(=O)CNc2ccccc2N2CCCC2=O)cc1S(=O)(=O)N1CCCCC1 | i | i | i | nt | i | i
COc1ccc(-c2cn3nc(N4CCCC(C(=O)NCc5ccc(Cl)cc5)C4)sc3n2)cc1 (stereo not drawn) | 12µM | nt | nt | nt | nt | nt
COc1ccc(C2c3c(-c4ccccc4O)n[nH]c3C(=O)N2CCc2ccccc2)cc1 (stereo not drawn) | i | nt | nt | i | nt | nt
CCN(CC(=O)Nc1cc(S(=O)(=O)N2CCCCC2)ccc1Cl)Cc1ccccc1 | i | i | i | nt | i | i
COc1cc(-c2ccno2)ccc1S(=O)(=O)N1CCN(c2ccc(F)cc2)CC1 | i | nt | nt | nt | nt | nt
COc1ccc(/C=C2\SC(=S)N(CCC(=O)N3CCCCC3)C2=O)cc1 | ? | i | i | nt | i | i
SMILES | FLuc counter | Rab9 promoter act | NPC1 promoter act | SMN2 splice up | ELG1 repair inh | ELG1 genotoxic
CC(C)(C)C(=O)OCc1nc(-c2ccc(Cl)cc2)cs1 | 1.2µM | 4.47µM | 3.55µM | nt | ? | ?
N/C(=N\OC(=O)c1ccc2c(c1)OCO2)c1cccc([N+](=O)[O-])c1 | 0.43µM | ? | i | i | ? | ?
COc1ccc(CC(=O)N2CCC(c3ccccc3)C2)cc1 (stereo not drawn) | ? | ? | i | i | ? | ?
O=C(OCc1cc(=O)n2nc(-c3cccs3)sc2n1)c1ccc(Cl)cc1 | i | nt | nt | nt | nt | nt
O=C(CSc1nccn1Cc1ccc(F)cc1)NCc1ccco1 | i | nt | nt | nt | nt | nt
COc1ccc(S(=O)(=O)/N=C2\C=C(Nc3ccc(O)cc3)C(=O)c3ccccc32)cc1 | ? | i | i | nt | 5.8µM | i

Source: PubChem (National Center for Advancing Translational Sciences (NCATS))
